Results taken from the antibiotic and cytotoxicity screens of Wong et al. (2023).
Screen size: about 39,000 compounds; about 3,300 (8.5%) were called active. The full list was thinned out, with actives kept by preference.

System: HepG2
Assay: cytotoxicity call (relative viability < 0.9)
Details: 10 µM

SMILES | cytotoxicity call
O=C(C[C@@H]1CC=CC[C@H](NC(=O)OCC2c3ccccc3-c3ccccc32)C(=O)O[C@H](c2ccccc2)CNC1=O)N[C@@H](CO)Cc1ccccc1 | inactive
COc1ccccc1C#Cc1cnc2c(c1)C(=O)N([C@H](C)CO)C[C@@H](C)[C@H](CN(C)C(=O)CC1CC1)O2 | inactive
C[C@@H]1CN([C@@H](C)CO)S(=O)(=O)c2ccc(C#CC3CC3)cc2O[C@H]1CN(C)C(=O)C1CCCCC1 | inactive
COc1ccccc1CNC(=O)C[C@H]1C[C@H]2c3cc(NS(=O)(=O)c4ccc(F)cc4)ccc3O[C@H]2[C@@H](CO)O1 | inactive
CN1CCN(c2ccc(OC(F)(F)F)c(Nc3ncc4c(n3)-c3c(c(C(N)=O)nn3CCO)CC4)c2)CC1 | active
C[C@@H]1CCCCO[C@@H](CN(C)Cc2ccc3c(c2)OCO3)[C@H](C)CN([C@H](C)CO)C(=O)c2cc(NC(=O)CCC(F)(F)F)ccc2O1 | inactive
Clc1ccc(C(Cn2ccnc2)OCc2c(Cl)cccc2Cl)c(Cl)c1.O=[N+]([O-])O (configuration not stated) | inactive
C[C@H]1CN([C@@H](C)CO)C(=O)c2cc(NS(=O)(=O)c3ccc(F)cc3)ccc2O[C@H]1CN(C)Cc1ccc(-c2ccccc2)cc1 | inactive
C[C@@H]1CN([C@@H](C)CO)C(=O)c2cc(NC(=O)Nc3ccccc3)ccc2O[C@@H](C)CCCCO[C@H]1CN(C)Cc1ccccc1 | inactive
O=C1C(=O)N(C[C@@H](O)COc2cccc3ccccc23)C(=O)C(=O)N1C[C@@H](O)COc1cccc2ccccc12 | inactive
O=c1[nH]cnc2c1ncn2C1OC(CO)C(O)C1O (configuration not stated) | inactive
Cc1noc(C)c1NC(=O)N(C)C[C@H]1Oc2ccc(NC(=O)NC(C)C)cc2CC(=O)N([C@@H](C)CO)C[C@H]1C | inactive
COc1ccc(CCC(=O)c2c(O)cc(O[C@@H]3O[C@H](CO)[C@@H](O)[C@H](O)[C@H]3O[C@@H]3O[C@@H](C)[C@H](O)[C@@H](O)[C@H]3O)cc2O)cc1O | inactive
C[C@@H]1CN([C@H](C)CO)C(=O)c2cc(C#Cc3ccccc3)cnc2O[C@H]1CN(C)S(=O)(=O)c1ccccc1F | inactive
COc1ccc(S(=O)(=O)N(C)C[C@@H]2OCCCC[C@H](C)Oc3ccc(NC(=O)NC4CCCCC4)cc3C(=O)N([C@@H](C)CO)C[C@@H]2C)cc1 | inactive
C[C@@H]1CN([C@@H](C)CO)C(=O)Cc2cc(NC(=O)Nc3ccc(C(F)(F)F)cc3)ccc2O[C@@H]1CN(C)Cc1ccc(C(=O)O)cc1 | inactive
C[C@@H]1CN([C@@H](C)CO)C(=O)c2cccc(NC(=O)Nc3ccccc3)c2O[C@H]1CN(C)S(C)(=O)=O | inactive
C[C@@H]1CN([C@@H](C)CO)C(=O)c2cccc(NS(=O)(=O)c3ccc(F)cc3)c2O[C@@H]1CN(C)S(=O)(=O)c1cccs1 | inactive
C[C@H]1CN([C@@H](C)CO)S(=O)(=O)c2ccc(C#CCN(C)C)cc2O[C@@H]1CN(C)Cc1ccc2c(c1)OCO2 | inactive
Cc1ccc(S(=O)(=O)Nc2ccc3c(c2)C(=O)N([C@H](C)CO)C[C@@H](C)[C@H](CN(C)C(=O)C2CCCCC2)OCCCC[C@H](C)O3)cc1 | inactive
NC1CCN(Cc2ccccc2)CC1 | inactive
COc1ccc(CN(C)C[C@H]2OCCCC[C@H](C)Oc3ccc(NS(=O)(=O)c4ccc(OC)cc4)cc3C(=O)N([C@@H](C)CO)C[C@@H]2C)cc1 | inactive

SMILES | cytotoxicity call
COc1ccccc1C#Cc1cnc2c(c1)C(=O)N([C@@H](C)CO)C[C@@H](C)[C@@H](CN(C)C(=O)CC1CC1)O2 | inactive
Cc1noc(C)c1S(=O)(=O)Nc1cccc2c1O[C@@H](CN(C)S(=O)(=O)c1cccs1)[C@@H](C)CN([C@@H](C)CO)C2=O | inactive
CCCNC(=O)C[C@H]1CC[C@@H]2[C@@H](COc3ccc(NS(=O)(=O)c4ccccc4C)cc3C(=O)N2C)O1 | inactive
O=c1cc[nH]c(=S)[nH]1 | inactive
C[C@@H]1CN([C@@H](C)CO)C(=O)Cc2cc(NS(=O)(=O)c3ccc(Cl)cc3)ccc2O[C@H]1CN(C)Cc1ccc(Cl)c(Cl)c1 | inactive
C[C@@H]1CN([C@@H](C)CO)C(=O)c2cc(NC(=O)Nc3ccc(C(F)(F)F)cc3)ccc2O[C@@H](C)CCCCO[C@@H]1CN(C)S(=O)(=O)c1cccs1 | inactive
C[C@@H]1CN([C@H](C)CO)C(=O)c2cc(NS(=O)(=O)c3ccc(F)cc3)ccc2O[C@@H]1CN(C)Cc1ccc(Oc2ccccc2)cc1 | active
COc1ccc(S(=O)(=O)N(C)C[C@H]2Oc3ccc(NC(=O)CCN4CCOCC4)cc3C(=O)N([C@@H](C)CO)C[C@@H]2C)cc1 | inactive
C[C@@H]1CN([C@H](C)CO)C(=O)c2cc(NC(=O)c3ccncc3)ccc2O[C@@H](C)CCCCO[C@H]1CN(C)S(=O)(=O)c1ccc(Cl)cc1 | active
CCCNC(=O)C[C@@H]1CC[C@@H]2[C@H](COc3ccc(NC(=O)c4ccc5c(c4)OCO5)cc3C(=O)N2C)O1 | inactive
O=C1CCc2cc(OCCCCc3nnnn3C3CCCCC3)ccc2N1 | inactive
CC(=O)N1C(=O)N(C(C)=O)[C@@H](O)[C@H]1O | inactive
C[C@@H]1CN([C@H](C)CO)C(=O)c2cccc(NC(=O)Nc3ccc(C(F)(F)F)cc3)c2O[C@@H]1CN(C)CC1CCCCC1 | active
COc1ccc(S(=O)(=O)N(C)C[C@H]2OCCCC[C@H](C)Oc3ccc(NC(=O)Nc4cccc5ccccc45)cc3C(=O)N([C@@H](C)CO)C[C@H]2C)cc1 | inactive
COc1ccccc1C#Cc1ccc2c(c1)O[C@@H](CN(C)Cc1ccncc1)[C@@H](C)CN([C@H](C)CO)S2(=O)=O | inactive
CCOC(=O)c1cc2c(c(-c3cccc(Br)c3)n1)[C@@H](CCO[Si](C)(C)C(C)(C)C)N([S@](=O)C(C)(C)C)C2 | inactive
N#Cc1ccc(CN)cc1 | inactive
COc1ccc([Si](C)(C)[C@@H]2[C@@H](CCn3cc(CCO)nn3)O[C@]3(C(=O)N(Cc4cccc(N5C(=O)c6cccc7cccc5c67)c4)c4ccccc43)[C@H]2C)cc1 | active
CCC1(O)CC2CN(CCc3c([nH]c4ccccc34)C(C(=O)OC)(c3cc4c(cc3OC)N(C=O)C3C(O)(C(=O)OC)C(OC(C)=O)C5(CC)C=CCN6CCC43C65)C2)C1.O=S(=O)(O)O (configuration not stated) | active
CCCNC(=O)c1cc2c(c(-c3cccc(-c4cccc(OC)c4)c3)n1)[C@H](CCO)N([S@@](=O)C(C)(C)C)C2 | inactive
CC(C)=CCCC(C)=CCCC(C)=CCCC(C)=CCCC(C)=CCCC(C)=CCCC(C)=CCCC(C)=CCCC(C)=CCO | inactive
Cc1ccc(S(=O)(=O)Nc2ccc3c(c2)C(=O)N([C@@H](C)CO)C[C@H](C)[C@H](CN(C)C(=O)Nc2ccc(F)cc2)OCCCC[C@@H](C)O3)cc1 | inactive

SMILES | cytotoxicity call
C[C@@H]1CN([C@@H](C)CO)C(=O)c2cc(NC(=O)Nc3ccc(F)cc3)ccc2O[C@H]1CN(C)Cc1ccc(Cl)c(Cl)c1 | inactive
C[C@H](O)C#Cc1cnc2c(c1)C(=O)N([C@H](C)CO)C[C@H](C)[C@H](CN(C)C(=O)Nc1ccc(C(F)(F)F)cc1)O2 | inactive
CC(C)NC(=O)N(C)C[C@H]1Oc2cc(C#Cc3ccccn3)ccc2S(=O)(=O)N([C@H](C)CO)C[C@@H]1C | inactive
Cc1ccc(S(=O)(=O)Nc2ccc3c(c2)C(=O)N([C@@H](C)CO)C[C@@H](C)[C@H](CN(C)Cc2ccc4c(c2)OCO4)OCCCC[C@@H](C)O3)cc1 | inactive
CNC(=O)[C@@H](c1ccccc1)N1CCc2cc(OC)c(OC)cc2[C@@H]1CCc1ccc(C(F)(F)F)cc1 | inactive
C[C@H](CO)N1C[C@H](C)[C@@H](CN(C)S(=O)(=O)c2ccc(F)cc2)Oc2ccc(NC(=O)Cc3ccccc3)cc2CC1=O | inactive
Cc1ccc(S(=O)(=O)N(C)C[C@@H]2OCCCC[C@@H](C)Oc3ccc(NS(=O)(=O)c4ccc(F)cc4)cc3C(=O)N([C@H](C)CO)C[C@H]2C)cc1 | active
Fc1ccc(C2=NNC3=NCCN3C2)cc1F | inactive
O=C(OCc1ccccc1)c1cccnc1 | active
C[C@@H]1CN([C@@H](C)CO)C(=O)c2cccc(NC(=O)Nc3ccccc3)c2O[C@H]1CN(C)Cc1ccc(C(=O)Nc2ccccc2N)cc1 | inactive
CC(C)(C)OC(=O)NCCOCCOCCOc1ccc(N(C(=O)CCl)[C@@H](C(=O)NCCc2ccccc2)c2cccs2)cc1Cl | active
C[C@@H]1CN([C@@H](C)CO)C(=O)c2cc(Br)cnc2O[C@H]1CN(C)Cc1ccccc1C(=O)O | inactive
C[C@@H]1CCCCO[C@H](CN(C)Cc2ccccc2)[C@@H](C)CN([C@H](C)CO)C(=O)c2cc(NS(=O)(=O)c3ccc(F)cc3)ccc2O1 | inactive
COc1ccc(S(=O)(=O)N(C)C[C@H]2Oc3ccc(NS(=O)(=O)c4cccs4)cc3C(=O)N([C@@H](C)CO)C[C@@H]2C)cc1 | inactive
NNC(=O)[C@H]1CCCNC1=O | active
C[C@H]1CN([C@@H](C)CO)C(=O)Cc2cc(NC(=O)Nc3ccc(F)cc3)ccc2O[C@H]1CN(C)Cc1ccc(C(=O)Nc2ccccc2N)cc1 | active
C[C@@H]1CCCCO[C@H](CN(C)S(=O)(=O)c2ccc(Cl)cc2)[C@@H](C)CN([C@@H](C)CO)C(=O)c2cc(NS(=O)(=O)c3ccc(F)cc3)ccc2O1 | inactive
NNC(=S)Nc1cccc(F)c1 | inactive
COC(=O)c1cc(S(=O)(=O)N2CCOCC2)cn1C | inactive
C=CC[C@H](CC(=O)NCCO)C(=O)N[C@@H](COC(=O)[C@@H](CC=C)CC(=O)OC(C)(C)C)Cc1ccccc1 | inactive
C[C@@H]1CN([C@@H](C)CO)C(=O)c2cccc(NS(=O)(=O)c3ccc(F)cc3)c2O[C@H]1CN(C)Cc1ccc(Cl)c(Cl)c1 | inactive
